# Shown are actives, neighbours in structure and some others; about 1.6% of the full set was active somewhere.
# HTR5A inv ctr: inverse agonist of human HTR5A in OPRM1-OPRD1 counter-screen. P47898. HTR5A cell line, luminescence, inverse agonism. inhibition, % at 9.3 µM. 0.083% of 340,000 active. AID 504634; in the data active means inhibition mostly above about 23%, no sharp cut-off; inactive means mostly below about 18%;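 further: 0% = cells with DMSO and 100% = no-cell wells with DMSO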
# MOR-DOR ag: OPRM1-OPRD1 heterodimerization agonism; cells, luminescence; activation, % at 9.3 µM; 0.3% of 340,000 active; AID 504326; in the data active means activation above about 18%;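 further: 0% = vehicle-treated cells and 100% = reference agonist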
# Target sequence (P35372 whole entry, looked up): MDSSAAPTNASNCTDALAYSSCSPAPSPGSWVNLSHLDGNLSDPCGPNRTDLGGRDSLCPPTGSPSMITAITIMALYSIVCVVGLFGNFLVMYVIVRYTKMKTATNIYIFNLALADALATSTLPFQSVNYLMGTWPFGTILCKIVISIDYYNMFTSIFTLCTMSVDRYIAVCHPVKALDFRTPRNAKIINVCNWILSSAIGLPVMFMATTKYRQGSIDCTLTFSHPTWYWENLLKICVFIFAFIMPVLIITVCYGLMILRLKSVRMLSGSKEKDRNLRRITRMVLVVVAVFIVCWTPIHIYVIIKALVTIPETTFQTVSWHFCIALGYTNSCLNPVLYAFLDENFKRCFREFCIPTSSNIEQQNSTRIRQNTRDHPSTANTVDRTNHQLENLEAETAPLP
# Target sequence (P41143 whole entry, looked up): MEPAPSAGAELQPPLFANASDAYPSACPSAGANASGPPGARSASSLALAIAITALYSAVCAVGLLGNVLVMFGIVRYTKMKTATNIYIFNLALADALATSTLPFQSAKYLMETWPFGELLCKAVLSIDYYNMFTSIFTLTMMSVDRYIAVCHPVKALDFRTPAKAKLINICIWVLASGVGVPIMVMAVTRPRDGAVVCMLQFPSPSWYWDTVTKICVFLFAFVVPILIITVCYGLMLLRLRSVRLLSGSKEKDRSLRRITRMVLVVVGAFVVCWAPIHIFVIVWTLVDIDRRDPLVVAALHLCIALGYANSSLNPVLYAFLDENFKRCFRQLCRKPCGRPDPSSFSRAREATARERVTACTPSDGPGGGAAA
# PolyA inh: inhibitors of polyadenylation in S. cerevisiae; 0.02% of 300,000 active; S. cerevisiae SKY197-pL101 polyadenylation reporter, beta-gal luminescence; efflux-impaired pdr1/pdr3 knockout yeast; score 100 = 6 SD above DMSO; activity score, % at 12 µM; AID 1875;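 active means lowest replicate activity score at least 50, where 100 means six control SD above control mean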;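 further: yeast exposed to compound for 9 h at 30 °C; higher score means more reporter readthrough which indicates perturbed polyadenylation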
# HTR5A ag: HTR5A agonism, opioid heterodimer counter-screen; P47898; HTR5A agonist assay, luminescence, cell-based; activation, % at 9.3 µM; 0.61% of 340,000 active; in the data active means activation mostly above about 9.5%, no sharp cut-off; inactive means mostly below about 7.6%;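 further: 0% = cells with vehicle only and 100% = reference agonist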
# OPRM1-OPRD1 inv: mu-delta opioid heterodimer inverse agonism; inhibition, % at 9.3 µM; P35372+P41143; 0.21% of 340,000 active; cell-based MOR-DOR heterodimer luminescence; in the data active means inhibition above about 22%, passing the limit was not always enough;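 further: 0% = cells with DMSO and 100% = wells without cells with DMSO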
# NALP1 yeast inh: NALP1 inhibition; inhibition, % at 10 µM; S. cerevisiae NALP1/ASC/caspase-1 growth, X-gal OD620, 72 h; 0.61% of 280,000 active; in the data active means inhibition mostly above about 24%, no sharp cut-off; inactive means mostly below about 32%
# * = called active by the depositor; · = no result shown.
SMILES,HTR5A inv ctr,MOR-DOR ag,PolyA inh,HTR5A ag,OPRM1-OPRD1 inv,NALP1 yeast inh
CN(C)CCCN(Cc1ccccc1)C(=S)Nc1cccc(C(F)(F)F)c1,-23,1,-9,-1,-6,18
O=Cc1ccc(O)c2ncccc12,7,0,-17,-2,-2,82*
Cc1ccc2c(c1)c1nnc(SCC(=O)Nc3ccc(N(C)C)cc3)nc1n2CC(=O)O,-48,0,-11,13*,-2,17
OC(CNCCC1C=Nc2ccccc21)Cn1c2ccc(Cl)cc2c2cc(Cl)ccc21 (stereo unspecified),-51,11,-10,10,-61,101*
O=C1CCC(C2CCc3cc(O)ccc3C2)C1 (stereo unspecified),10,-2,·,-2,12,·
Cc1ccc(S(=O)(=O)c2cc3c(=O)n4ccccc4nc3n(CCc3ccccc3)c2=N)cc1,14,-3,-5,-4,19,32*
O=C1NC(=Nc2ccccc2)S/C1=C\c1cccn1-c1ccccc1,-3,3,-3,1,-16,39*
O=C(NCCN1CCNC1=O)C1CCC(=O)N(CCc2ccc(Cl)cc2)C1 (stereo unspecified),-21,-1,6,-2,7,-2
CC(C)Cc1nnc(NC(=O)CSc2ncn[nH]2)s1,0,-3,37,13*,12,26
C=CCn1c(SCC(=O)Nc2ccc(C(=O)OC(C)C)cc2)nnc1-c1cccs1,-18,3,4,9.0*,-19,15
O/N=C/c1ccc(-c2ccccc2OC(F)(F)F)o1,-6,3,-11,2,-12,36*
COc1cccc(CNCc2ccc(OC)cc2OC)c1,-2,-1,1,1,7,-5
O=C(O)CCCCNCc1ccccc1,-15,0,-3,-2,3,40*
Cc1cc(Cl)ccc1N(CC(=O)NCc1ccccc1)S(C)(=O)=O,10,1,-6,-3,-5,6
Cc1cc(=O)oc2cc(OCC(=O)NCCc3c[nH]c4ccc(F)cc34)ccc12,-29,-1,7,-2,7,17
COc1ccc2[nH]cc(CCNC(=O)c3ccc4ccccc4n3)c2c1,-52,-1,-35,14*,4,2
Cc1cccc(Cl)c1NC(=S)NN,9,-2,-7,13*,8,·
Cc1cc(C(=O)NC2CCCC2)c2ccccc2n1,-12,-2,2,4,10,14
O=c1[nH]c2ccccc2cc1-c1nnn(-c2ccc(F)cc2)n1,-2,0,-3,0,-2,7
COc1ccc(O)c(/C=N/NC(=O)c2cc(=O)[nH]c3ccccc23)c1,0,-2,20,-7,9,45*
Cc1ccnc(NC(=O)c2cc(S(=O)(=O)N3CCCCC3)ccc2Cl)c1,5,1,5,-2,-4,40*
CC(Oc1ccccc1)C(=O)OCC(=O)N1CC(=O)Nc2ccccc21 (stereo unspecified),4,-5,5,-2,25,24*
CCN(CC)CC#CCC(C)(c1ccccc1)c1ccccc1,4,5,-1,-1,-26,31*
COc1ccc2sc(-c3ccc(S(C)(=O)=O)cc3)c(-c3ccc(SC)cc3)c2c1,12,-1,·,-5,6,·
CC(C=NNc1ccc([N+](=O)[O-])cn1)=Cc1ccccc1,11,1,·,-3,-4,·
SMILES,HTR5A inv ctr,MOR-DOR ag,PolyA inh,HTR5A ag,OPRM1-OPRD1 inv,NALP1 yeast inh
O=C(CSC1=NCCS1)c1ccc(Cl)cc1,-30,2,-25,11*,-13,4
COc1ccccc1Nc1nc(N)nc(CCl)n1,-12,0,-1,3,1,-4
CC1CCN(c2nc(/C=C/c3ccccc3)nc3ccccc23)CC1,-15,4,-15,5,-21,43
Nc1ccc(S(=O)(=O)NC2(C(F)(F)F)NC(=O)N(c3ccccc3F)C2=O)cc1 (stereo unspecified),-7,-1,-10,2,6,0
Cc1ccccc1Nc1cc(C)c2c(O)cccc2n1,-5,-2,-1,2,12,56*
O=C(OCC(=O)C12CC3CC(CC(C3)C1)C2)c1cccnc1Cl,-27,0,-11,1,0,31
CC(=O)N(c1ccccc1C)C1CCCC1,13,-1,-8,0,9,8
CN(C)CCCN(C(=O)c1ccc(N2C(=O)CCC2=O)cc1)c1nc2c(F)cccc2s1,-36,-2,2,13*,12,12
Cc1ccc(C)c(SCC(=O)Nc2cccnc2Cl)c1,2,-2,-10,5,10,33*
CCN1CCN(C(=S)Nc2cccc(Cl)c2)CC1,-12,3,0,5,-19,-7
CCc1nnc(NC(=O)c2nc(S(=O)(=O)Cc3cccc(C)c3)ncc2Cl)s1,-34,1,-11,9.1*,-6,-14
CC(=O)c1c(C)[nH]c(C(=O)Nc2ccc(F)cc2F)c1C,11,3,-10,-5,-17,-2
CCn1c2ccccc2c2cc(CNCc3ccc(OC)cc3OC)ccc21,-10,8,-14,11,-42,23*
CCCCN(C)CCNC(=O)c1cn(C)c(=O)c2c1c1ccccc1n2C,-17,1,-18,4,-6,42*
O=C(Nc1nncs1)c1cc(-c2ccncc2)nc2ccc(Cl)cc12,-13,-2,11,2,9,27*
CC1Cc2ccccc2N1C(=O)CN(C)CC(=O)Nc1ccc(F)cc1 (stereo unspecified),1,-2,·,-4,6,·
O=C(O)C1C2C=CC(C2)C1C(=O)NCc1ccc(Cl)c(Cl)c1 (stereo unspecified),-16,1,-2,1,-7,47*
COc1cc(OC)c(C2=NOC(C(=O)N3CCCc4ccccc43)C2)cc1Cl (stereo unspecified),-11,0,1,0,1,37*
CC(=O)c1cccc(NC(=O)CN(C)S(=O)(=O)c2cccc3nsnc23)c1,-24,-1,3,2,5,32*
CC(=O)N1C(C(=O)O)CSC1c1ccc(C)cc1 (stereo unspecified),1,-3,-12,0,14,42*
COC(=O)CC/C(O)=C1\C(=O)CC(C)(C)CC1=NCc1nc2ccccc2[nH]1,5,-2,0,-2,8,0
Cc1sc2nc(CSC(C)C(=O)N3CCOCC3)[nH]c(=O)c2c1C (stereo unspecified),4,-3,-12,1,10,23

# Screens (PubChem BioAssay)
